Data: PubChem BioAssay AID1159580 (chemical genetic matrix, 2015)
About 2,000 (36%) of roughly 5,500 compounds were called active. Roughly 18% stayed inconclusive and do not appear here. Cut-off read from the data, not from the text of the source: active = normalized growth mostly below about 0.91 (no sharp cut-off); inconclusive = no clear call, values can overlap the other calls; inactive = mostly above about 0.92. This is one part of the list.

Test: chemical genetic growth profiling, strain panel (AID 1159580);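 note: tested at 20 µM; growth read once vehicle control cultures reached saturation at 30 °C; 1 = growth at the plate median or of vehicle wells; lower values mean less growth of the strain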
Conditions: growth OD
[1] = S. cerevisiae deletion strains, locus YAL013W, strain DEP1, active compounds read low
[2] = S. cerevisiae deletion strains, locus YDR150W, strain NUM1, active compounds read low
[3] = S. cerevisiae deletion strains, locus YNL322C, strain KRE1, active compounds read low
[4] = S. cerevisiae deletion strains, locus YPL241C, strain CIN2, active compounds read low

Measured: normalized growth

CC1C(=O)N(C)C(=O)c2nc[nH]c21 (configuration not stated)
inactive: [1] 0.997 | S. cerevisiae deletion strains, locus YAL040C, strain CLN3, active compounds read low 0.993 | S. cerevisiae deletion strains, locus YCL061C, strain MRC1 (second series), active compounds read low 1 | [2] 1.01 | S. cerevisiae deletion strains, locus YDR363W, strain ESC2, active compounds read low 0.998 | S. cerevisiae deletion strains, locus YER002W, strain NOP16, active compounds read low 1 | S. cerevisiae deletion strains, locus YGR229C, strain SMI1, active compounds read low 0.992 | S. cerevisiae deletion strains, locus YMR307W, strain GAS1, active compounds read low 0.991 | S. cerevisiae deletion strains, locus YNL128W, strain TEP1, active compounds read low 1 | S. cerevisiae deletion strains, locus YNL175C, strain NOP13, active compounds read low 1 | S. cerevisiae deletion strains, locus YNL197C, strain WHI3, active compounds read low 0.989 | S. cerevisiae deletion strains, locus YNL224C, strain SQS1, active compounds read low 1 | [3] 0.992 | S. cerevisiae deletion strains, locus YOR083W, strain WHI5 (second series), active compounds read low 1.02 | [4] 1

Cc1nn(C)c(C)c1NS(=O)(=O)c1cc(Cl)sc1Cl
inactive: [1] 1 | S. cerevisiae deletion strains, locus YBR229C, strain ROT2, active compounds read low 1.03 | S. cerevisiae deletion strains, locus YDL101C, strain DUN1, active compounds read low 1.05 | S. cerevisiae deletion strains, locus YDL134C, strain PPH21, active compounds read low 1.02 | [2] 0.956 | S. cerevisiae deletion strains, locus YEL061C, strain CIN8, active compounds read low 1.03 | S. cerevisiae deletion strains, locus YGR078C, strain PAC10, active compounds read low 1.01 | S. cerevisiae deletion strains, locus YHR030C, strain SLT2, active compounds read low 1.04 | S. cerevisiae deletion strains, locus YHR087W, strain rtc3, active compounds read low 1.03 | S. cerevisiae deletion strains, locus YJL187C, strain SWE1, active compounds read low 1.02 | S. cerevisiae deletion strains, locus YJR043C, strain POL32, active compounds read low 1.01 | S. cerevisiae deletion strains, locus YJR075W, strain HOC1, active compounds read low 1.02 | S. cerevisiae deletion strains, locus YLR039C, strain RIC1, active compounds read low 1 | S. cerevisiae deletion strains, locus YLR058C, strain SHM2 (second series), active compounds read low 1.03 | S. cerevisiae deletion strains, locus YLR085C, strain ARP6, active compounds read low 1.03 | S. cerevisiae deletion strains, locus YLR262C, strain YPT6, active compounds read low 0.993 | S. cerevisiae deletion strains, locus YML094W, strain GIM5, active compounds read low 1.01 | S. cerevisiae deletion strains, locus YMR219W, strain ESC1, active compounds read low 1.01 | S. cerevisiae deletion strains, locus YMR263W, strain SAP30, active compounds read low 0.914 | S. cerevisiae deletion strains, locus YNL153C, strain GIM3, active compounds read low 1.04 | S. cerevisiae deletion strains, locus YNL298W, strain CLA4 (second series), active compounds read low 1.04 | [3] 1.01 | S. cerevisiae deletion strains, locus YNR030W, strain Alg12, active compounds read low 1.01 | S. cerevisiae deletion strains, locus YPL055C, strain LGE1, active compounds read low 1.01 | [4] 1.01 | S. cerevisiae deletion strains, locus YPR135W, strain CTF4, active compounds read low 1.14 | S. cerevisiae strains, strain wild type, active compounds read low 1.02
